Reference: PubChem BioAssay (NCI)
About 83,000 compounds went through this panel and 20% of them were active in at least one assay; those are over-represented in the sample as a whole.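 How to read the values: 0–100, growth inhibition (40 = 60% inhibited); 0, no net growth; -100 to 0, cell death (-40 = 40% of starting cells died; -100 = all dead).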 Activity calls are given as the source filed them. Rule for the calls: active = growth percent below 10; inactive = the rest.

Key:
Test in all cases: NCI-60 one-dose screen, 48 h (100 = growth as untreated, 0 = no growth, -100 = all killed)
Settings in all cases: 10 µM unless noted
[1] = tested on: SK-MEL-2 melanoma
[2] = tested on: EKVX NSCLC
[3] = tested on: SN12C renal
[4] = tested on: UO-31 renal
[5] = tested on: TK-10 renal
[6] = tested on: ACHN renal
[7] = tested on: CAKI-1 renal
[8] = tested on: A498 renal
[9] = tested on: CCRF-CEM leukemia
[10] = tested on: MOLT-4 leukemia

Measured: growth

Nc1nc2c(c3ncccc13)C(c1cccc(Br)c1)Cc1ncccc1-2 (stereo not given)
active: [1] 3.12% | [8] -14.9% | [9] 8.84% | [10] 7.86%
inactive: [2] 41% | [3] 34.4% | [4] 33.8% | [5] 35.2% | [6] 43% | [7] 41.4%

C=C1C(=O)O[C@H]2[C@H]1CC/C(Cn1cc(Cn3ccc4cc(Cl)ccc43)nn1)=C\CC[C@@]1(C)O[C@@H]21
inactive: [1] 18.1% | [2] 42.4% | [3] 19.4% | [8] 45%
active: [4] -100% | [5] -24.7% | [6] -97.8% | [7] 3.92% | [9] -27.1% | [10] -22.1%

CNCc1cccc2c1OCCOCCOCCN(C)S(=O)(=O)c1ccc(cc1)-c1cnc(N)c(n1)C(=O)N2
active: [9] -23.6% | [10] 0.352%
inactive: [1] 56.7% | [2] 43.6% | [3] 37% | [4] 36.5% | [5] 53.3% | [6] 22.1% | [7] 44.6% | [8] 36.7%

Nc1cccc(NC(=O)C(=O)Nc2cccc(N)c2)c1
inactive: [1] 97.6% | [2] 94% | [3] 88.6% | [4] 84.4% | [5] 122% | [6] 85.8% | [7] 78.1% | [8] 89.6% | [9] 97.9% | [10] 98.1%

CN1CCN(Cc2ccc(NC(=O)c3[nH]ncc3Nc3ncnc4[nH]ccc34)cc2)CC1
active: [1] -12.3% | [4] 3.55% | [5] -61.8% | [6] 5.97% | [7] -1.63% | [8] -59% | [9] 4.71% | [10] -20.9%
inactive: [2] 13% | [3] 13.3%

CCN(CC)c1ccc(/C=C/C2=[N+](C)c3ccccc3C2(C)C)cc1
inactive: [4] 22.1% | [5] 28.7% | [8] 50.7% | [10] 15.1%
active: [1] -1.48% | [2] 0.0796% | [3] 1.41% | [6] -1.03% | [7] -8.77% | [9] 7.5%

O=C(CN1CCN(c2cc3c(cc2F)c(=O)c(C(=O)O)cn3C2CC2)CC1)Nc1nc(-c2ccccc2)cs1
inactive: [1] 94.6% | [2] 91.4% | [3] 71.2% | [4] 81.7% | [5] 82.9% | [6] 89.5% | [7] 93.8% | [8] 65.2% | [9] 79.1% | [10] 89%

COc1cc(C#N)cc(OC)c1OCCN(CCOc1c(OC)cc(C#N)cc1OC)S(=O)(=O)c1ccc(C)cc1
inactive: [1] 75% | [2] 108% | [3] 111% | [4] 45.5% | [5] 140% | [6] 97.5% | [7] 109% | [8] 107% | [9] 103% | [10] 97.6%

C=C(CN1CCN(c2cccc(C(F)(F)F)n2)CC1)c1ccc(C(=O)Nc2ccccc2N)cc1
inactive: [2] 47.2% | [3] 15.5% | [4] 12% | [5] 41.6% | [6] 34% | [7] 14.3% | [8] 35.6%
active: [1] -9.9% | [9] -32.1% | [10] -14.5%

CC(=O)Oc1ccc(Nc2c3ccccc3nc3ccccc23)cc1
active: [1] -30.7% | [3] 5.67% | [4] -16.4% | [5] 3.64% | [6] -31.7% | [7] -32% | [8] -37.2% | [9] -8.66% | [10] 1.46%
inactive: [2] 24%

CCN(CC)CC(O)c1cc(-c2ccc(Cl)cc2)nc2c(C)c(Cl)ccc12 (stereo not given)
active: [1] -68.8% | [2] -63.1% | [3] -86.4% | [4] -78.8% | [5] -92.5% | [6] -93.2% | [7] -100% | [8] -36.4% | [9] -37.4% | [10] -72.4%

COc1ccc(-c2nn(-c3ccccc3)cc2/C=C/C(=O)OCc2cn(-c3ccc(F)c(Cl)c3)nn2)cc1
inactive: [1] 86.9% | [2] 101% | [3] 80.1% | [4] 43% | [5] 118% | [6] 83.3% | [7] 79.2% | [8] 77.3% | [9] 101% | [10] 71.2%

CC(C)n1cc2c(N)ncnc2n1
inactive: [1] 89.5% | [2] 88.1% | [3] 98.2% | [4] 90% | [5] 96.6% | [6] 105% | [7] 79.4% | [8] 126% | [9] 109% | [10] 98.2%

O=C1c2c[n+](Cc3ccccc3)ccc2-c2nc3ccccc3c3ccnc1c23
active: [1] -53.6% | [2] -1.66% | [3] -74.2% | [4] -21.8% | [5] -20.2% | [6] -13% | [8] -56.1% | [9] -13.1% | [10] -17.2%
inactive: [7] 13.8%

CCOC(=O)c1cnc2cc(Cl)c(F)cc2c1Nc1cccc(NS(C)(=O)=O)c1
inactive: [1] 113% | [2] 90.8% | [3] 100% | [4] 73.3% | [5] 124% | [6] 93.5% | [7] 86.2% | [8] 78.9% | [9] 103% | [10] 99.9%

Cc1cc(N/N=C/c2nc(-c3ccc(Cl)cc3)oc2C)c2cc(Cl)ccc2n1
active: [3] -5.24% | [9] -24.3% | [10] -20.7%
inactive: [1] 104% | [2] 92% | [4] 21.2% | [5] 30.5% | [6] 63.4% | [7] 90.2% | [8] 86.9%

COc1ccc(-n2cc(-c3ccccc3)c3c(SCC(=O)N/N=C/c4ccc([N+](=O)[O-])cc4)ncnc32)cc1
inactive: [1] 98.1% | [2] 97% | [3] 102% | [4] 79.4% | [5] 108% | [6] 105% | [7] 89.7% | [8] 108% | [9] 104% | [10] 108%

CCCCCCCCCCCCCCCC(=O)OCC1OC(n2cnc3c(=S)nc(N)[nH]c32)C(OC(=O)CCCCCCCCCCCCCCC)C1OC(=O)CCCCCCCCCCCCCCC (stereo not given)
inactive: [1] 54.7% | [2] 48.6% | [3] 84.2% | [4] 50% | [5] 35.7% | [6] 75% | [7] 49.4% | [8] 116% | [9] 15.9%
active: [10] -24%

O=C(O)c1c([N+](=O)[O-])cnc2ccccc12
inactive: [1] 102% | [2] 58.2% | [3] 97.2% | [4] 64.9% | [5] 102% | [6] 111% | [7] 98% | [8] 118% | [9] 127% | [10] 105%

Cc1nc2sc(C(=O)Nc3cccc4c3OCCO4)c(N)c2cc1C(C)O (stereo not given)
active: [8] -4.54%
inactive: [1] 17.1% | [2] 35.1% | [3] 40.4% | [4] 44.3% | [5] 55.7% | [6] 44.8% | [7] 40.9% | [9] 19.3% | [10] 28.2%

C=C1CCC2C3(C)COC(c4ccc(SC)cc4)OC3CCC2(C)C1C/C=C1/C(=O)OCC1O (stereo not given)
inactive: [1] 64.8% | [2] 56.1% | [3] 65.6% | [4] 60.7% | [5] 101% | [6] 74.2% | [7] 75.3% | [8] 96.7%
active: [9] 2.76% | [10] 5.06%

OC(c1cccc(C(F)(F)F)c1)c1cnccc1NC1CCCCCC1 (stereo not given)
inactive: [1] 43% | [2] 57.3% | [3] 54.1% | [4] 28.7% | [5] 60.4% | [6] 43.9% | [7] 40.4% | [8] 50.3% | [9] 30.5% | [10] 22.6%

CCCNc1nc(SC)nc(-c2cccc(N)c2)c1C#N
inactive: [1] 111% | [2] 82.6% | [3] 90.1% | [4] 76.8% | [5] 150% | [6] 97.7% | [7] 73% | [8] 72.4% | [9] 108% | [10] 101%

Cc1ccc(N)cc1F
inactive: [1] 97.1% | [2] 98% | [3] 96% | [4] 92.6% | [5] 123% | [6] 99.8% | [7] 74.5% | [8] 98.2% | [9] 102% | [10] 92.3%

CC(=O)C1=C(O)C=C2Oc3c(C(=O)/C=C/c4cc(Cl)cc(Cl)c4)c(O)c(C)c(O)c3[C@]2(C)C1=O
active: [1] -62.8% | [2] -15.6% | [3] -31.8% | [4] -15.1% | [5] -17.4% | [6] -12.4% | [7] 2.74% | [8] -57.7% | [9] -22% | [10] -25.3%

CC(=O)C1=C(O)C=C2Oc3c(C(=O)/C=C/c4ccccc4)c(O)c(C)c(O)c3[C@]2(C)C1=O
active: [1] -3.97%
inactive: [2] 36.7% | [3] 23.4% | [4] 30.7% | [5] 33.6% | [6] 48.2% | [7] 46.7% | [8] 14.3% | [9] 22.1% | [10] 32.6%

CN1CCN(c2ccc3nc(-c4ccc5nc(-c6ccc(OCCC(C)(C)C)cc6)[nH]c5c4)[nH]c3c2)CC1
active: [1] 5.57% | [9] -50% | [10] -41.2%
inactive: [2] 52.8% | [3] 75.4% | [4] 85.3% | [5] 89.9% | [6] 64.4% | [7] 65.4% | [8] 88.6%

Nc1c(C(=O)Nc2ccccc2)sc2nc3c(cc12)CN(CCc1ccccc1)CC3
inactive: [1] 105% | [2] 88.3% | [3] 89.4% | [4] 80.3% | [5] 113% | [6] 95.3% | [7] 86.9% | [8] 91.3% | [9] 104% | [10] 104%
